Screens as filed in PubChem.
IDE exosite FP: exo-site inhibitors of human IDE, primary screen, biochemical, fluorescence anisotropy, probe displacement; Insulin-degrading enzyme (Homo sapiens), P14735; purified IDE, FL-6b probe fluorescence polarization; stronger effect = lower value; z-score at 20 µM; actives 6.3% (n = 17,000);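 active means z-score of -3 or lower, meaning strong loss of probe binding signal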;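 further: His-tagged human IDE residues 42-1019 made in E. coli with 30 nM FL-6b probe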
Target sequence (P14735 42-1019 limits assumed): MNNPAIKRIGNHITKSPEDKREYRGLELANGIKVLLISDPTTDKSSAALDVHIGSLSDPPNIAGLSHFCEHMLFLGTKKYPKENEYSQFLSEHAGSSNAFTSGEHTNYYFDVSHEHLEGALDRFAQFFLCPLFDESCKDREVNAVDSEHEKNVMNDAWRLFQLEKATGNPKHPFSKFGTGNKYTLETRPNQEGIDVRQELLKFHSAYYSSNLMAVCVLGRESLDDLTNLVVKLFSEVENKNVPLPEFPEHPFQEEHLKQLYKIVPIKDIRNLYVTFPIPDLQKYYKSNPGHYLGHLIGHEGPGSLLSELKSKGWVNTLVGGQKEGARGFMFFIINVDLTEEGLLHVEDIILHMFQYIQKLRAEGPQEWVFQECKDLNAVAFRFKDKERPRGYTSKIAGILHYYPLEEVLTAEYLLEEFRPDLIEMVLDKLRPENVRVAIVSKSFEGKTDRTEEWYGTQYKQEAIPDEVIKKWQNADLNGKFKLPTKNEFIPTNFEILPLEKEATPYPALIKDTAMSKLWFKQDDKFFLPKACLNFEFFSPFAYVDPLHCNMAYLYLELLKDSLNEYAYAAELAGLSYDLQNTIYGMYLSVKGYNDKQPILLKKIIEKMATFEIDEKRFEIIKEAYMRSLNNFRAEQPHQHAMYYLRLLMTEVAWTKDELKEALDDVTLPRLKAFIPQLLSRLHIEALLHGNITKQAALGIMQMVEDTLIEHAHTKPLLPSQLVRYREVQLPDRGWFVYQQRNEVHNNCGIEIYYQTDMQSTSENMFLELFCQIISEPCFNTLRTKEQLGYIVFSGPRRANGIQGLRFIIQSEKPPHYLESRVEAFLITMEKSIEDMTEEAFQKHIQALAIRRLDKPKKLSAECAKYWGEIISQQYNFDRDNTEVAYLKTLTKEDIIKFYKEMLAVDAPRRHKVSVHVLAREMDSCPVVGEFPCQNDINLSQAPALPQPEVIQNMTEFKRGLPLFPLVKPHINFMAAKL
* = called active by the depositor. The entries come from a sample that favours hits as a whole.

SMILES	IDE exosite FP
Cc1ccc(S(=O)(=O)Nc2ccc3c(c2)C(=O)N(C)[C@H]2CC[C@@H](CC(=O)NCCc4ccncc4)O[C@H]2CO3)cc1	0.0604
COc1cccc(C#Cc2ccc([C@@H]3[C@@H](C#N)N[C@@H]3CO)cc2)c1	0.361
O=C(CC1CC1)N1CC2(C1)[C@H](c1ccccc1)[C@@H](CO)N2Cc1ccccn1	1.37
O=C(Nc1ccc(F)cc1)N1CC(=O)N2[C@H](CO)[C@H](c3ccc(C4=CCCC4)cc3)[C@@H]2C1	0.432
O=C(c1ccc(F)cc1)N1CC(=O)N2[C@@H](CO)[C@H](c3ccc(/C=C/c4ccccc4)cc3)[C@@H]2C1	-5.27*
C[C@H](CO)N1C[C@H](C)[C@H](CN(C)S(=O)(=O)c2ccccc2F)Oc2ncc(/C=C/c3ccccc3)cc2C1=O	-1.73
O=C(C[C@H]1CC[C@@H](NS(=O)(=O)c2ccccc2F)[C@H](CO)O1)NCCCN1CCOCC1	0.819
COc1ccccc1-c1ccc([C@H]2[C@@H](CO)N3CCCCN(C(=O)NC4CCCC4)C[C@@H]23)cc1	-9.33*
OC[C@H]1[C@@H](c2ccc(-c3ccc(F)cc3)cc2)[C@H]2CN(CCC(F)(F)F)CCCCN21	1.66
Cc1cccc(-c2ccc([C@H]3[C@H](CO)N4CCCCN(C(=O)c5ccc6c(c5)OCO6)C[C@@H]34)cc2)c1	-2.15
OC[C@H]1Nc2ccc(-c3cccc(F)c3)cc2[C@@H]2[C@H]1CCN2Cc1ccc(F)cc1	1.25
O=C(Nc1ccccc1)N1CCCCN2[C@@H](CO)[C@H](c3ccc(C#Cc4ccccc4)cc3)[C@@H]2C1	-2.98
COc1cccc(C#Cc2ccc([C@@H]3[C@@H](C#N)N(C(=O)C4CCC4)[C@H]3CO)cc2)c1	1.54
C[C@H]1CCCCO[C@H](CN(C)C(=O)NC2CCCCC2)[C@@H](C)CN([C@@H](C)CO)C(=O)c2cc(N(C)C)ccc2O1	-0.187
C[C@@H]1CCCCO[C@H](CN(C)C(=O)Nc2ccc(C(F)(F)F)cc2)[C@@H](C)CN([C@@H](C)CO)C(=O)c2cc(NS(=O)(=O)c3cn(C)cn3)ccc2O1	1.26
CCC(=O)N1CC(=O)N2[C@@H](CO)[C@@H](c3ccc(-c4ccc(C#N)cc4)cc3)[C@@H]2C1	-0.381
Cc1cccc(-c2ccc([C@@H]3[C@H](CO)N4CCCCN(CCC(F)(F)F)C[C@@H]34)cc2)c1	-2.68
CC(C)CC#Cc1ccc([C@H]2[C@H](CO)N3CCCCN(S(=O)(=O)c4ccc(F)cc4)C[C@@H]23)cc1	1.71
Cc1ccc(-c2ccc([C@@H]3[C@@H](CO)N4C(=O)CN(C(=O)c5ccncc5)C[C@@H]34)cc2)cc1	1.97
O=C(c1ccccn1)N1CC(=O)N2[C@H](CO)[C@@H](c3ccc(C#CCc4ccccc4)cc3)[C@@H]2C1	-0.00488
C/C=C/c1ccc([C@H]2[C@@H](CO)N(C(=O)COC)[C@@H]2CNC(=O)C2CCC2)cc1	3.2
N#C[C@H]1[C@@H](c2ccccc2-c2ccccc2)[C@H](CO)N1C(=O)Cc1cccnc1	2.77
O=C(NC[C@H]1[C@@H](c2ccccc2)[C@@H](CO)N1CC1CCCC1)C1CC1	2.18
OC[C@@H]1[C@H](c2ccc(/C=C/c3ccccc3)cc2)[C@@H]2CN(Cc3ccncc3)CCCCN12	-8.51*
O=C(Cc1ccccc1)N1CC(=O)N2[C@H](CO)[C@H](c3ccc(C#Cc4ccccc4)cc3)[C@@H]2C1	-7.01*
SMILES	IDE exosite FP
Cc1cccc(-c2ccc([C@H]3[C@H]4CN(Cc5ccncc5)CCCCN4[C@H]3CO)cc2)c1	-5.02*
Cc1cccc(-c2ccc([C@@H]3[C@H](CO)N4CCCCN(S(=O)(=O)c5ccccc5C)C[C@@H]34)cc2)c1	-10.8*
COc1cccc(C#Cc2ccc([C@H]3[C@@H](CO)N4C(=O)CN(S(=O)(=O)c5ccccc5C)C[C@H]34)cc2)c1	-0.389
COc1cccc(S(=O)(=O)N2CCCCN3[C@H](CO)[C@@H](c4ccc(-c5ccccc5)cc4)[C@H]3C2)c1	2.54
OC[C@H]1[C@H](c2ccc(/C=C/c3ccccc3)cc2)[C@@H]2CN(Cc3ccncc3)CCCCN12	-4.52*
COc1ccc2c3c(n(C)c2c1)[C@@H](CO)NCC31CCN(S(=O)(=O)c2cccc(C)c2)CC1	1.11
O=C(Nc1ccccc1)N1CCCCN2[C@H](CO)[C@H](c3ccc(C#Cc4ccccc4)cc3)[C@@H]2C1	-3.43*
COc1ccc(C[C@@H]2CCc3cnnn3COCCNC2=O)cc1	1.94
CS(=O)(=O)N1CC(=O)N2[C@@H](CO)[C@H](c3ccc(C#CCC4CCCC4)cc3)[C@@H]2C1	0.985
Fc1ccc(-c2ccc(C3[C@@H]4CN(Cc5cccc(F)c5)C[C@H]3N4)cc2)cc1 (stereo partly specified)	3.66
COc1ccccc1-c1ccc([C@H]2[C@H]3CN(S(=O)(=O)c4cn(C)cn4)CCCCN3[C@H]2CO)cc1	0.557
CCC(=O)N1CCCCN2[C@@H](CO)[C@@H](c3ccc(-c4cccc(C#N)c4)cc3)[C@@H]2C1	0.404
COc1ccc(C#Cc2ccc([C@H]3[C@H](CO)N4CCCCN(Cc5ccncc5)C[C@@H]34)cc2)cc1	1.78
C/C=C/c1ccc([C@H]2[C@H](CO)N3C(=O)CN(C(=O)c4ccc(F)cc4)C[C@@H]23)cc1	2.38
O=C(N[C@@H]1CC[C@H](CC(=O)N2CCOCC2)O[C@@H]1CO)c1cccc(F)c1	1.1
